Measurements: PubChem BioAssay AID485367 (National Center for Advancing Translational Sciences (NCATS), 2010)
In all, about 330,000 compounds went through this assay and about 560 (0.17%) were called active. Roughly 1% stayed inconclusive and do not appear here. Calls come from the whole dose curve; as a rule, active = well fitted inhibition curve with a large enough effect; inconclusive = small, poorly fitted or top-dose-only effect, or effect the other way; inactive = flat fitted curve, though single readings scatter. Many of the other results were omitted from the sample, so actives are more common in it than they were.

The molecules below were run against ATP-dependent 6-phosphofructokinase (Trypanosoma brucei brucei) (UniProt O15648) (assay: qHTS Assay to Find Inhibitors of T. brucei phosphofructokinase). Conditions: T. brucei PFK, ADP-Glo luminescence; series mostly up to 57.5 µM; activity, negative = inhibition: at the top concentration.
From the text: NIH Molecular Libraries Probe Production Network [MLPCN] NIH Chemical Genomics Center [NCGC] Grant: 1 R03 MH092153-01 PI Name: Malcolm Walkinshaw, University of Edinburgh NCGC Assay Overview: Various species of the protozoan family Trypanosomatidae are responsible for a range of serious human diseases in tropical and subtropical areas of the world. […] Many of the disorders caused by trypanosomatids are fatal if left untreated, but most currently used drugs are inefficient and toxic. […] Oxidative metabolism involving the mitochondrial tricarboxylic acid cycle and oxidative phosphorylation are repressed in these parasites, and recent RNA interference (RNAi) experiments have shown that even partial depletion of certain individual glycolytic enzymes can lead to the death of cultured parasites. One such glycolytic enzyme, phosphofructokinase (PFK), catalyzes the formation of fructose-1,6-bisphosphate (F1,6BP) and ADP from fructose-6-phosphate (F6P) and ATP, and in many metabolic circumstances makes an important contribution to the control of flux through the glycolytic pathway. As a specific glycolytic target, PFK is particularly attractive as it catalyzes the first irreversible step in glycolysis, and structural and kinetic studies have shown very substantial and essential differences from corresponding host enzymes, allowing for the discovery of parasite-selective inhibitors. The goal of this screen is to find small-molecule inhibitors of T. brucei PFK using a biochemical assay that measures PFK activity as a function of ADP production. A luminescence-based assay for T. brucei PFK activity has been developed which uses luciferase to detect production of ADP. Traditional luciferase-based nucleotide detection reagents rely on ATP production as a direct substrate for the luciferase reaction; however, PFK catalyzes the transfer of a phosphate from ATP to F6P, resulting in the net depletion of ATP. To directly measure the ADP product of the PFK reaction, we used the ADP-Glo detection kit (Promega), which utilizes two separate reactions to 1) deplete all remaining uncatalyzed ATP and 2) convert all remaining ADP to ATP, which is then detected through a traditional luciferase-coupled reaction. Compounds were screened as a concentration-titration series that ranged from 57 uM to 0.7 nM.
NCGC Assay Protocol Summary: NCGC Assay Protocol Summary: Substrate buffer was dispensed into white, solid 1536-well plates at 3uL/well in 0.1M triethanolamine (TEA) buffer, pH 8.0, containing final concentrations of 5 mM MgCl2, 0.01% Tween20, 0.5 mM fructose-6-phosphate (F6P) and 0.1mM ATP. Then, 23 nL of compounds or DMSO were delivered to each well using a pin tool. One uL T. brucei PFK (0.1M TEA, 0.01% Tween20, 0.1% bovine serum albumin (BSA) and 1.25nM PFK, final concentrations) was then dispensed, and plates were incubated at room temperature for 45 min. The luminescent detection reagent, ADP-Glo (Promega), was then added in two steps: the first reagent, ADP-Glo (which converts remaining uncatalyzed ATP), was added at 2.5uL/well and incubated for ten minutes at room temperature, and the second component, Kinase Detection reagent (which converts ADP to ATP as a substrate for luciferase-based luminescence), was added immediately after at 5uL/well, followed by one final ten minute room temperature incubation. The plates were measured on a ViewLux plate reader for luminescent signal using a clear filter with a one second exposure. The %Activity was determined from the corrected luminescence values. As no specific T. brucei PFK inhibitors have been identified in the literature, 1x (1.25nM) and 0x PFK enzyme controls (untreated) were included to normalize %Activity of identified inhibitors; 0x enzyme values corresponded to 100%Activity (full inhibition), while 1x PFK enzyme values were used to normalize 0%Activity (no inhibition). Concentration-response curves were fitted to the signals arising from the resulting luminescence. […]
Note: nearly all actives have a fitted effect of over 60% in size.
Potency is the fitted concentration of half-maximal effect.

ATP-dependent 6-phosphofructokinase (Trypanosoma brucei brucei), sequence (O15648 whole entry, looked up): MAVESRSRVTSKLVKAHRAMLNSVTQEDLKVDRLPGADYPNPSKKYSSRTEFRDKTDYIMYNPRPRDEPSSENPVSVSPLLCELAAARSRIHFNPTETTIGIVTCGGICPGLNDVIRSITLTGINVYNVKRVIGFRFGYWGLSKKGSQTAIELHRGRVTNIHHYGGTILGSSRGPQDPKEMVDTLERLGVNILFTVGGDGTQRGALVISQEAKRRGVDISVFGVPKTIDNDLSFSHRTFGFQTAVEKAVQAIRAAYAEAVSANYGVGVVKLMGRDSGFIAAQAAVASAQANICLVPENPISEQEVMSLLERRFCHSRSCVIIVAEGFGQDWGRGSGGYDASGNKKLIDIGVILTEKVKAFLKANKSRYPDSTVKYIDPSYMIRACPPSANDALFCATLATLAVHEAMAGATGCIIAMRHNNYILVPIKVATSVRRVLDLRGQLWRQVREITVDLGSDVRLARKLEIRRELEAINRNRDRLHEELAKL

| Compound | Potency | activity, negative = inhibition |
| --- | --- | --- |
| Cc1cc([N+](=O)[O-])nn1Cc1ccc(F)cc1 | – | -3.17% (inactive) |
| COc1cccc(CNC(=O)CCC2CCCN(C(=O)c3ccc(F)c(Cl)c3)C2)c1 (stereo not given) | – | -20.6% (inactive) |
| COc1ccc(NS(=O)(=O)c2ccc(C)c(C(=O)NNC(=O)c3csc(N4CCOCC4)n3)c2)cc1 | – | -10% (inactive) |
| COCCNC(=O)COc1ccc(N(C)S(=O)(=O)c2ccc3ccccc3c2)cc1 | – | 1.54% (inactive) |
| Cc1cccc(NC(=S)NC23CN4CN(CN(C4)C2)C3)c1 | – | -1.16% (inactive) |
| O=C(CSc1nc2ccccc2c(=O)[nH]1)Nc1nc(-c2ccc(Br)cc2)cs1 | 2.69 µM (active) | – |
| Cc1cccc(-n2c(N)c(C(=O)N3CCN(C)CC3)sc2=S)c1 | 12 µM (active) | – |
| N#CCSc1nn(-c2ccc(F)cc2)c(=S)s1 | – | 0.779% (inactive) |
| CC(C)CN(CC(C)C)CC(O)CN(c1ccccc1)S(=O)(=O)c1ccccc1[N+](=O)[O-] (stereo not given) | – | -3.71% (inactive) |
| CCCCn1c(N)c(N(Cc2ccccc2OC)C(=O)COc2cc(C)ccc2Cl)c(=O)[nH]c1=O | – | 24.8% (inactive) |
| Cc1cc(NC(=O)COC(=O)/C=C/c2ccc(C)o2)no1 | – | 8.73% (inactive) |
| O=C(CNS(=O)(=O)c1ccc2ccccc2c1)Nc1ccc(F)c(F)c1F | – | -1.12% (inactive) |
| N/C(=N\OC(=O)CCCC(=O)O)c1ncc(C(F)(F)F)cc1Cl | – | 0.924% (inactive) |
| Cc1ccnc(-n2sc3ccccc3c2=O)n1 | 7.57 µM (active) | – |
| Cc1cccc(NC(=S)Nc2ccc3cn[nH]c3c2)c1 | – | 3.21% (inactive) |
| COCCOC(=O)c1c(C)oc2cc(Br)c(OCC(N)=O)cc12 | – | -0.993% (inactive) |
| O=C(c1ccccn1)c1ncc(C(F)(F)F)cc1Cl | – | -1.9% (inactive) |
| Cc1c(Cl)cccc1NC(=O)Nc1ccc(C(=O)N2CCCC2)cc1 | – | -3.91% (inactive) |
| NCCN1CCN2C(=O)CN(C(=O)c3ccccc3)CC12 (stereo not given) | – | 0.907% (inactive) |
| CCN(CC(=O)N1CCCC1)S(=O)(=O)c1ccc(F)cc1 | – | 1.92% (inactive) |
| O=[N+]([O-])c1c(NCCO)cc(Sc2nc3ccccc3s2)c2nonc12 | 6.01 µM (active) | – |
| CCOC(=O)N1CCN(C(=O)CN(C2CCCCC2)S(C)(=O)=O)CC1 | – | -3.12% (inactive) |
| COc1cc(C2C(N3C(=O)c4ccccc4C3=O)C(=O)N2c2ccc(C)c(C)c2)cc(OC)c1OC (stereo not given) | – | -1.29% (inactive) |
| CC(C)c1ccc(N2CCN(C(=O)c3ccccc3NC(=O)/C=C(\C(=O)O)c3ccccc3)CC2)cc1 | – | 0.784% (inactive) |
| Cc1ccc(OCCCCc2c(C)n[nH]c2C)cc1 | – | 0.85% (inactive) |

| Compound | Potency | activity, negative = inhibition |
| --- | --- | --- |
| Cc1cc(C)c(S(=O)(=O)n2cc(C(C)C(N)C(=O)O)c3ccccc32)c(C)c1 (stereo not given) | – | -0.251% (inactive) |
| COc1ccc(C(=O)/C=C/c2ccc(-c3ccccc3)cc2)cc1CSCC(=O)O | – | -0.707% (inactive) |
| Nc1nc(SCc2ccc([N+](=O)[O-])cc2)c2ncn(C3OC(CO)C(O)C3O)c2n1 (stereo not given) | 12 µM (active) | – |
| Cc1cnc(C(=O)N2CCCC(C(=O)c3ccc(C(F)(F)F)cc3)C2)cn1 (stereo not given) | – | 2.16% (inactive) |
| Cc1nn(C(C)CC(=O)O)c(C)c1C (stereo not given) | – | -4.85% (inactive) |
| O=S(=O)(NC1CC1)c1ccc(F)c(F)c1 | – | 0.12% (inactive) |
| COC(=O)CN1C(=O)N/C(=C/c2ccc(OC)c(C)c2OC)C1=O | – | -0.685% (inactive) |
| Nc1nnc(SCC(=O)NC2CCCc3ccccc32)s1 (stereo not given) | – | -3.89% (inactive) |
| Cc1c(C)c2ccc(OCC(=O)N3CCC(C(=O)O)CC3)c(C)c2oc1=O | – | -0.415% (inactive) |
| CN(Cc1ccc(CNC[C@H]2O[C@@H](n3cnc4c(N)ncnc43)[C@H](O)[C@@H]2O)o1)S(C)(=O)=O | – | 0% (inactive) |
| O=C1CCN(Cc2ccccc2)CCN1[C@H](CSc1ccccc1)c1ccccc1 | – | 0.129% (inactive) |
| Cc1ccc(-c2nn(-c3ccccc3)cc2C(=O)NCCCN2CCCC2=O)cc1 | – | 4.23% (inactive) |
| CCc1ccc(N(CC)c2ncnc3nc[nH]c23)cc1 | – | -1.92% (inactive) |
| CCOc1cc(CNn2c(C)nnc2SCC(=O)NC(C)(C)C)ccc1OCC(=O)NC(C)(C)C | – | -0.0385% (inactive) |
| Cc1ccc(C2CC(c3cccc(Br)c3)n3nc(N)nc3N2)cc1 (stereo not given) | – | 5.14% (inactive) |
| O=C(Nc1cc(C(F)(F)F)ccc1Cl)c1cc2nc3c(c(C(F)(F)F)n2n1)CCCC3 | – | -1.59% (inactive) |
| CC(C)(C)c1cc(C(=O)NCc2cccnc2)ccn1 | – | 0.81% (inactive) |
| CCCN1C2CCCC1CC(NC(=O)NC13CC4CC(CC(C4)C1)C3)C2 (stereo not given) | – | -1.81% (inactive) |
| COc1cnc(SCc2ccc(Cl)c(Cl)c2)nc1Cl | 26.9 µM (active) | – |
| CCOc1ccc(Oc2nc(C)cc(OC)n2)nn1 | – | -6.66% (inactive) |
| COC(=O)COc1ccc2c(c1C)O/C(=C\c1ccco1)C2=O | – | -12.5% (inactive) |
| C=CCOc1ccc(/C=C/C(=O)OCC(=O)NC2CCCCCC2)cc1 | – | 1.83% (inactive) |
| O=C(NC(Cc1ccccc1)C(=O)N1CCCC(C(F)(F)F)C1)c1ccccc1 (stereo not given) | – | 1.45% (inactive) |
| COc1ccc(-c2nc3c(s2)CCc2onc(-c4ccc(OC)cc4)c2-3)cc1 | – | -0.904% (inactive) |
| NS(=O)(=O)c1ccc(NC(=S)NC(=O)c2cccc(Br)c2)cc1 | – | 0.423% (inactive) |
